Results on five compounds are retold here after PubChem BioAssay.

Assay [1] in a line: Wnt pathway potentiators raising nuclear beta-catenin – imaging, WNT3A-conditioned medium, mouse C2C12, NPC library, primary screen (AID 1117326; in the data active = nuclear beta-catenin stimulation mostly above about 4.2%, no sharp cut-off; inactive = mostly below about 10%). As to conditions: stronger effect = higher value.
A short description of assay [2]: stimulators of insulin release from INS-1E, primary screen, cell-based, 5 mM glucose, NPC library (AID 1117329;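 active = compound raises insulin release from rat beta cells at 5 mM glucose, no numeric limit stated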). The conditions noted are these: rat INS-1E insulin secretion, at 10 µM, stronger effect = higher value.
Assay [3] is described as follows: growth inhibition of GSK3B-pretreated HCT116 cells – cell-based, CellTiter-Glo, 0.2 to 20 µM (AID 1117336;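 active = compounds lowering colon cancer cell viability after pretreatment blocking the GSK3B kinase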). The conditions noted are these: HCT116 viability after GSK3B inhibitor, at 20 µM, stronger effect = higher value. (In ATP-based viability assays light output follows the ATP content of the culture.)
The nature of assay [4]: inhibition of endothelial tube formation, primary screen, imaging, VEGF stimulated, CD31 staining, tube area, NPC library (AID 1117340;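 active = compound that reduces growth-factor-driven endothelial tube area in a mixed cell culture, no cutoff stated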). The conditions noted are these: VEGF-stimulated ADSC/ECFC co-culture, at 10 µM, stronger effect = higher value.
Assay [5] is described as follows: GLP1 release stimulators, primary, NCI-H716, NPC library (AID 1117341;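 active = compound raises GLP1 secretion from the human gut endocrine cells, with no numeric limit stated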). As to conditions: NCI-H716 cells, at 10 µM, stronger effect = higher value.
Assay [6] can be described thus: HCT116 colon cancer cell growth inhibition, primary screen, CellTiter-Glo luminescence, NPC library (AID 1117342;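 active = compounds that lower survival of HCT116 colon cancer cells in the luminescence readout, no numeric limit stated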). As to conditions: at 20 µM (top of the series).
Assay [7] is described as follows: reduced SW480 viability measured with CellTiter-Glo, NPC library, primary (AID 1117343;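 active = compounds that lower viability of the colon cancer cells in the luminescence readout, with no numeric limit stated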). As to conditions: CellTiter-Glo luminescence; at 20 µM (top of the series) unless noted.
Assay [8] can be described thus: NPC library primary testing for decreased DLD-1 cell viability via CellTiter-Glo (AID 1117346;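 active = compounds that lower survival of DLD-1 colon cancer cells in the luminescence readout, no cutoff given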). As to conditions: DLD-1 viability, CellTiter-Glo luminescence; at 20 µM (top of the series).
A short description of assay [9]: viability loss with induced miR-34 in A549 – imaging, A549 dox-inducible miR-34, nuclei and caspase counts, primary screen (AID 1347080). The conditions noted are these: A549 miR-34 inducible, Hoechst nuclei count, 48 h.
Assay [10] is described as follows: galactose survival enhancers in mitochondrial complex I cybrids – cell-based, galactose medium, ATP luminescence, primary screen (AID 1645843;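 active = z-score of at least 1.8 in each of two replicates, scored against plate mean and spread of sample wells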;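 also: positive z means more ATP and so rescue of galactose-driven cybrid death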). As to conditions: complex I mutant cybrid cells, 72 h, stronger effect = higher value.
Assay [11] has as its target ATP-dependent translocase ABCB1 (Homo sapiens) (UniProt P08183). In words: P-glycoprotein substrate transport blockade – cell-based (AID 377; in the data active = fluorescence slope change above about 50%). As to conditions: MDR1-expressing cells, fluorescent substrate accumulation slope; stronger effect = higher value; concentration not given here.
Assay [12] can be described thus: compounds altering viability of human ES cells (AID 493140; call rule not given here;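 also: cells exposed to compounds for four days before counting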). The conditions noted are these: human embryonic stem cell survival screen; stronger effect = higher value.
A short description of assay [13]: P. berghei load reduction in hepatocytes – cell-based, HepG2, luciferase luminescence, HepG2 viability, primary screen (AID 624349; in the data active = parasite load remaining mostly below about 12%, no sharp cut-off; inactive = mostly above about 10%;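 also: 100% = mean of DMSO negative control wells on the same plate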). As to conditions: P. berghei liver stage in HepG2, luciferase luminescence, concentration not given here; parasite load remaining: stronger effect = lower value; viability: measured here: HepG2 viability without parasites.
A short description of assay [14]: MELAS cybrid and Rieske KO viability enhancers – cell-based, MELAS cybrids, Rieske KO mouse fibroblasts, CellTiter-Glo, primary screen (AID 1508586;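 active = mean z-score across replicates of 1.96 or higher in either the MELAS or the Rieske mutant cell line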;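 also: z relative to plate mean and SD of compound and empty wells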). As to conditions: low glucose.
Assay [15] concerns the target NAD(+) hydrolase SARM1 (Homo sapiens) (UniProt Q6SZW1). In words: blocking NAD cleavage by SARM1 SAM-TIR – cell lysate, NAD-Glo luminescence (AID 1508614;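 active = compound whose remaining NAD level is above about 45 nM, limit read from the data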;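 also: higher remaining NAD means stronger inhibition of SARM1 NADase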). As to conditions: SAM-TIR HEK293T lysate NADase, at 1 µM, stronger effect = higher value.
The target of assay [16] is Mitogen-activated protein kinase 7 (Homo sapiens) (UniProt Q13164). In words: Gal4-ERK5 driven luciferase induction – cell-based, HTS, primary screen (AID 1508626;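 active = luciferase signal above three times the same-plate solvent-only control wells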;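 also: luciferase driven by Gal4-ERK5 fusion binding five Gal4 sites before minimal TATA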). As to conditions: HeLa Gal4-ERK5 transactivation, 18 h, at 5 µM, stronger effect = higher value.
The mark [17] stands for this setting: stronger effect = lower value, cell number ratio, induced over uninduced.
The mark [18] stands for this setting: measured here: relative caspase fold change +Dox/-Dox.
The mark [19] stands for this setting: measured here: total cells with miR-34 induction, stronger effect = lower value.
[20] abbreviates: measured here: total cells without miR-34 induction.
[21] abbreviates: MELAS cybrid survival, CellTiter-Glo 48 h, stronger effect = higher value.
Setting [22] is: Rieske KO mouse fibroblast survival, CellTiter-Glo 72 h.

SMILES strings stand for the structures. Several values for one entry are separate records, joined by “and”; a condition that tells them apart may be missing. Equal values may be shown once. Results filed as inconclusive are left out. Activity calls are given as the source filed them.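 The calls were made as follows, unless noted: active = compounds whose cell count with miR-34 switched on is under 0.7 times the count with it off; inactive = the rest.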

ATP-dependent translocase ABCB1 (Homo sapiens), sequence (P08183 whole entry, looked up): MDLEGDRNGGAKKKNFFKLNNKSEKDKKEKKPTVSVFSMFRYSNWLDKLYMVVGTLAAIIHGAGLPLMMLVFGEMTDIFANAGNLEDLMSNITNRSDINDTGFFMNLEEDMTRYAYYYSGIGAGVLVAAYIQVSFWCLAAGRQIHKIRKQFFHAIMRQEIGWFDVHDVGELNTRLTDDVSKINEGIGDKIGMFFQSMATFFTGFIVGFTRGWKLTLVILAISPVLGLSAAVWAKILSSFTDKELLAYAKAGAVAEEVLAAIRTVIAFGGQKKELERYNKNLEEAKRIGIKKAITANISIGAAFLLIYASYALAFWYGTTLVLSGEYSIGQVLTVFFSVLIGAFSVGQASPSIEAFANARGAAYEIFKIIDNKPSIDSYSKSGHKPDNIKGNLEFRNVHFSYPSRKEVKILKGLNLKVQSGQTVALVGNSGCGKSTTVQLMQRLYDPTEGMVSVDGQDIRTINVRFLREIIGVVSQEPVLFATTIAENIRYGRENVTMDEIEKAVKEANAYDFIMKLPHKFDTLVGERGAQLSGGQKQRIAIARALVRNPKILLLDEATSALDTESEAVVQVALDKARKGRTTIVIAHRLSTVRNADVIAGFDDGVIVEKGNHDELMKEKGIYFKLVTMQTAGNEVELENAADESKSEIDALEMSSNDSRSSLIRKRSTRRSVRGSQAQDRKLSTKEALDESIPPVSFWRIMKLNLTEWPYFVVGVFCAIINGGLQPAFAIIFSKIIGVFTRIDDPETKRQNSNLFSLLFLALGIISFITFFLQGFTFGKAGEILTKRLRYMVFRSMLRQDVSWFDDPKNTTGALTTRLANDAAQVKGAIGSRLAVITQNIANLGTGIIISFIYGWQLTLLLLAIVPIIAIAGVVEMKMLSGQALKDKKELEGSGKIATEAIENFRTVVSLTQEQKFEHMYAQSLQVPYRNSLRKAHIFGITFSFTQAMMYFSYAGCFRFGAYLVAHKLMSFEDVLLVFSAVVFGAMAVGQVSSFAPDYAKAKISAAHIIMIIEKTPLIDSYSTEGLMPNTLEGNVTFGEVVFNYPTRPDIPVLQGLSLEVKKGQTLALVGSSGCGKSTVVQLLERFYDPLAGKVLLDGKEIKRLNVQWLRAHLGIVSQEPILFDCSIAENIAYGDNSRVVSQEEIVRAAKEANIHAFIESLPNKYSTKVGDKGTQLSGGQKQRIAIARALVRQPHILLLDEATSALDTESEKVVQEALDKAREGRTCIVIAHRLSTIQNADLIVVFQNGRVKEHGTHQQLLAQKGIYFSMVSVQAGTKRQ
NAD(+) hydrolase SARM1 (Homo sapiens), sequence (Q6SZW1 whole entry, looked up, the tested form may be a part): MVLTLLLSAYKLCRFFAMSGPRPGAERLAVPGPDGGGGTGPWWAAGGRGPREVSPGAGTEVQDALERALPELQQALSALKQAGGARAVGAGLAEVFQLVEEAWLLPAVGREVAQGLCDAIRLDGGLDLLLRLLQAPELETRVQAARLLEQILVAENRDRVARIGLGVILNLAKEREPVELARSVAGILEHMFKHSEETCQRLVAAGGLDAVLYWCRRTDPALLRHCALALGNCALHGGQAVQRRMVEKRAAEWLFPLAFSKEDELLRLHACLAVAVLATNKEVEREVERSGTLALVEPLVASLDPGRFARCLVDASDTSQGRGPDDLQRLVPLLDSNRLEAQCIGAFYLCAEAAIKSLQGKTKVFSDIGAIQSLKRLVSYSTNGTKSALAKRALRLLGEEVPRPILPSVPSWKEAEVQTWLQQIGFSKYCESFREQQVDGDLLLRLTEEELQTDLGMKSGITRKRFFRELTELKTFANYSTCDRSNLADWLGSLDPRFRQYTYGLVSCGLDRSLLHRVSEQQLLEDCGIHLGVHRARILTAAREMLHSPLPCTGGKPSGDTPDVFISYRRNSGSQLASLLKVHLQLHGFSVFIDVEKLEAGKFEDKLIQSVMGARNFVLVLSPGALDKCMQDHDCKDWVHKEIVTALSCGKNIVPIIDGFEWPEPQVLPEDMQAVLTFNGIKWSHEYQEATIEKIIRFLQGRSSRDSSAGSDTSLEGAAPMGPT
Mitogen-activated protein kinase 7 (Homo sapiens), sequence (Q13164 whole entry, looked up, the tested form may be a part): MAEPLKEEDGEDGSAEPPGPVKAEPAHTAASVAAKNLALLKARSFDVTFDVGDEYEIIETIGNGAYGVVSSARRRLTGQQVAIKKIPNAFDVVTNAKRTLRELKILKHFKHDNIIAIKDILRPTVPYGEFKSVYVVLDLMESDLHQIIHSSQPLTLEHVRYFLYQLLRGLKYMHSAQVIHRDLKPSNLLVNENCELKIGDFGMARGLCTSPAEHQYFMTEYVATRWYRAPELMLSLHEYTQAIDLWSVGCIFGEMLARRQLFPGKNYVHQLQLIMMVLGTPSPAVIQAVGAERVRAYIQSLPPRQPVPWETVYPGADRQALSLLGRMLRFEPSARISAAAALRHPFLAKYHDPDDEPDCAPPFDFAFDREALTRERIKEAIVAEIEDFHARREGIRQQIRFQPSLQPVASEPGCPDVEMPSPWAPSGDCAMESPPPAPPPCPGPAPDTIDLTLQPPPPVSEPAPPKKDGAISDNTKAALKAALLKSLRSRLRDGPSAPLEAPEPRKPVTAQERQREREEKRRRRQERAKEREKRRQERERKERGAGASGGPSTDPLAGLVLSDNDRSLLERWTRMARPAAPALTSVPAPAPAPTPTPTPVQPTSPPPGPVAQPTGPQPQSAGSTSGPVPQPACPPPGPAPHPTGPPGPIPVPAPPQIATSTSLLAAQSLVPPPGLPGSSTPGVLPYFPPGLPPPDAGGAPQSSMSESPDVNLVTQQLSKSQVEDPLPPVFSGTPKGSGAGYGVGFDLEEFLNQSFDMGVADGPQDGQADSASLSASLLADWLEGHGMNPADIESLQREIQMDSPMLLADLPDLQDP

Consider `CC1(C)CC1C(=O)NC(=CCCCCSCC(N)C(=O)O)C(=O)O` (stereo not drawn), for which the nuclear beta-catenin stimulation was -2.2% (inactive) in assay [1] (at 10 µM) and -0.6% in assay [1] (stimulation, at 2 µM). In addition, the insulin secretion stimulation in [2] is 2.2% (inactive). For the same compound, the viability decrease in [3] is 15.4% (inactive). Moreover, the tube area decrease in assay [4] is 26.1% (inactive). Besides, in [5], the GLP1 secretion stimulation is -4.3% (inactive). The inhibition of viability in [6] is 37.8% (inactive). Further, the viability decrease (inhibition) was 28.9% (inactive) in assay [7] and -4% (inactive) in assay [8]. In addition, the fold change in assay [9] (setting [17]) is 0.936 (inactive); in assay [9] (setting [18]), 1.99. Moreover, the results for the cell count in assay [9] (setting [19]) and in assay [9] (setting [20]) were 9810 and 10500, respectively. The z-score in assay [10] was 0.555 (inactive).
As to `NC(=O)OCC(O)COc1ccc(Cl)cc1` (stereo not drawn), the fluorescence slope change in [11] was 58.8% (active). Further, in assay [12], the survival was 16.6 (inactive). The parasite load remaining in assay [13] is 52.4% (inactive) and 99.4% (inactive). Also, the viability in assay [13] is 46% and 92.9%. In addition, the nuclear beta-catenin stimulation in assay [1] (at 10 µM) was -1.4% (inactive); in assay [1] (stimulation, at 2 µM) it was -0.6%. In [2], the insulin secretion stimulation was 1.2% (inactive). In [3], the viability decrease was 0.2% (inactive). Also, the tube area decrease in [4] is -23.7% (inactive). Besides, the GLP1 secretion stimulation in assay [5] is -0.6% (inactive). Also, the inhibition of viability in assay [6] is 8.4% (inactive). Also, the values for the viability decrease (inhibition) in assay [7] and in assay [8] were 4.1% (inactive) and 11.4% (inactive), respectively. For the same compound, the fold change in [9] (setting [17]) is 0.864 (inactive); in assay [9] (setting [18]), 2.23. Also, the cell count in [9] (setting [19]) was found to be 8110; in assay [9] (setting [20]) it was 9380. In addition, the z-score in assay [14] (setting [21]) is -0.968 (inactive); in [14] (setting [22]), -0.0882.
For `CN1CCCC(CC2c3ccccc3Sc3ccccc32)C1` (stereo not drawn), in [11], the fluorescence slope change was 182% (active). For the same compound, the survival in [12] was 1.75 (inactive). For the same compound, the parasite load remaining in assay [13] was 16% (inactive) and 60.9% (inactive). Moreover, in [13], the viability is 59.4% and 67.6%. Also, the nuclear beta-catenin stimulation was 0.2% (inactive) in [1] (at 10 µM) and 1.3% in [1] (stimulation, at 2 µM). Moreover, the insulin secretion stimulation in assay [2] is 20.3% (active). Moreover, the viability decrease in assay [3] is 45.1% (inactive). For the same compound, the tube area decrease in assay [4] is 54.2% (active). For the same compound, the GLP1 secretion stimulation in assay [5] is 20% (active). In addition, in assay [6], the inhibition of viability is 86% (active). In addition, the results for the viability decrease (inhibition) in assay [7] and in [8] were 110% (active) and 77.8% (active), respectively. The fold change in [9] (setting [17]) is 0.892 (inactive); in [9] (setting [18]) it was 1.45. For the same compound, the cell count in assay [9] (setting [19]) is 6900; in assay [9] (setting [20]), 7740. Besides, the values for the z-score in assay [14] (setting [21]) and in assay [14] (setting [22]) were -0.486 (inactive) and 0.0453, respectively.
Take `COc1ccccc1Oc1c(NS(=O)(=O)c2ccc(C(C)(C)C)cc2)nc(-c2ncccn2)nc1OCCO`: the parasite load remaining in assay [13] was 23% (inactive). This compound showed a viability in assay [13] of 71%. The nuclear beta-catenin stimulation in assay [1] (at 10 µM) was -2.1% (inactive); in assay [1] (stimulation, at 2 µM), 0.8%. Further, the insulin secretion stimulation in [2] was 7% (inactive). Also, the viability decrease in assay [3] is -5.8% (inactive). The tube area decrease in [4] was 4.9% (inactive). Further, the GLP1 secretion stimulation in assay [5] is 0.2% (inactive). The inhibition of viability in [6] is 12.9% (inactive). Further, the viability decrease (inhibition) in assay [7] was 81.4% (active); in assay [8], 16.8% (inactive). Further, the fold change in assay [9] (setting [17]) was 0.921 (inactive) and 0.93 (inactive) and 0.843 (inactive); in [9] (setting [18]), 1.38 and 0.578 and 1.32. Also, the cell count in assay [9] (setting [19]) is 8280 and 8370 and 9010; in [9] (setting [20]), 8980 and 9000 and 10700. Besides, the z-score in assay [10] was 0.365 (inactive).
Take `OC[C@@H](O)[C@@H](O[C@@H]1O[C@H](CO)[C@H](O)[C@H](O)[C@H]1O)[C@H](O)[C@@H](O)CO`: the nuclear beta-catenin stimulation in assay [1] (at 10 µM) was 2% (inactive); in assay [1] (stimulation, at 2 µM) it was 0.9%. Also, the insulin secretion stimulation in assay [2] is 2.3% (inactive). The viability decrease in [3] was 22.6% (inactive). Further, in assay [4], the tube area decrease was -0.6% (inactive). The GLP1 secretion stimulation in assay [5] is -0.5% (inactive). Moreover, in assay [6], the inhibition of viability was 6.7% (inactive). Besides, the viability decrease (inhibition) was 20% (inactive) in assay [7] and 3.4% (inactive) in [8]. Moreover, the fold change in [9] (setting [17]) is 0.928 (inactive); in assay [9] (setting [18]) it was 0.884. In addition, the cell count in assay [9] (setting [19]) turned out to be 8700; in [9] (setting [20]), 9370. In addition, the remaining NAD in assay [15] was 10 nM (inactive). For the same compound, the luciferase signal in assay [16] was 56 AU (inactive).

A word on the viability: it is a per cent measure of how many cells are alive, often set against a control.
